Where “and” joins values, the source holds several entries; their conditions need not be identical. Equal entries are not always repeated. ± gives the standard deviation of the averaged measurements.
system: iBMDM (immortalised mouse bone-marrow-derived macrophages), LPS-stimulated; experiment: mitochondrial superoxide (MitoSOX fluorescence) fold increase over unstimulated control; higher = more LPS-induced mitochondrial ROS (less inhibition); details: inhibitor concentration: 500 nM; LPS: 100 ng/ml; time after LPS: 1 h
Outline: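 Cells were immortalised mouse bone-marrow-derived macrophages, plated in triplicate and switched to phenol-red-free 1% FCS/DMEM for 20 h. Kinase inhibitors (500 nM, 30 min) preceded MitoSox loading (1 μM, 10 min) and LPS addition (100 ng/ml), with 510/580 nm fluorescence read every 60 min for 4 h. Mitochondrial superoxide is reported as averaged fold induction over untreated macrophages.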

Question: With N#CC1(c2ccc(NC(=O)c3cccnc3NCc3ccncc3)cc2)CCCC1 [Apatinib] as the molecule, how does the mitochondrial superoxide read?
Answer: 1.09 ± 0.056

Question: With Cc1cc2c(F)c(Oc3ncnn4cc(OC[C@@H](C)O)c(C)c34)ccc2[nH]1 as the molecule, how does the mitochondrial superoxide read?
Answer: 1.337 ± 0.0099

Question: For Cc1ccc(C(=O)Nc2ccc(CN3CCN(C)CC3)c(C(F)(F)F)c2)cc1C#Cc1cnc2cccnn12, which mitochondrial superoxide is on record?
Answer: 1.08 ± 0.068

Question: Cc1[nH]c(/C=C2\C(=O)Nc3ccc(S(=O)(=O)N(C)c4cccc(Cl)c4)cc32)c(C)c1C(=O)N1CCN(C)CC1 was tested. Which mitochondrial superoxide did it give?
Answer: 1.33 ± 0.11

Question: How did the mitochondrial superoxide turn out when CN(c1ncccc1CNc1nc(Nc2ccc3c(c2)CC(=O)N3)ncc1C(F)(F)F)S(C)(=O)=O was run?
Answer: 1.27 and 1.06

Question: COc1cc2c(N3CCN(C(=O)Nc4ccc(OC(C)C)cc4)CC3)ncnc2cc1OCCCN1CCCCC1 [Tandutinib (MLN518)] was tested. Which mitochondrial superoxide did it give?
Answer: 1.61 ± 0.038

Question: Cc1[nH]c(/C=C2\C(=O)Nc3ccc(S(=O)(=O)Cc4c(Cl)cccc4Cl)cc32)c(C)c1C(=O)N1CCC[C@@H]1CN1CCCC1 was tested. Which mitochondrial superoxide did it give?
Answer: 1.56 ± 0.039

Question: With C#Cc1cccc(Nc2ncnc3cc(OC)c(OCCCCCCC(=O)NO)cc23)c1 as the molecule, how does the mitochondrial superoxide read?
Answer: 1.189 ± 0.011

Question: CCC[C@H](NC(=O)/C(C#N)=C/c1cccc(Br)n1)c1ccccc1 [Degrasyn (WP1130)] was tested. Which mitochondrial superoxide did it give?
Answer: 1.18 ± 0.047

Question: Cc1ccc(-n2nc(C(C)(C)C)cc2NC(=O)Nc2ccc(OCCN3CCOCC3)c3ccccc23)cc1 [BIRB 796 (Doramapimod)] was tested. Which mitochondrial superoxide did it give?
Answer: 0.987 ± 0.051

Question: How did the mitochondrial superoxide turn out when CNC(=O)c1nn(C)c2c1C(C)(C)Cc1cnc(Nc3ccc(N4CCN(C)CC4)cc3)nc1-2 was run?
Answer: 1.31 ± 0.016

Question: With COc1cc2ncnc(Nc3ccc(F)c(Cl)c3)c2cc1OCCCN1CCOCC1 [Gefitinib (ZD1839)] as the molecule, how does the mitochondrial superoxide read?
Answer: 1.6 ± 0.048

Reference: the supplement of paper PMC7393113
